Results on 16 compounds are retold here after PubChem BioAssay (EPA / NIEHS).

The source made the active and inactive calls. Rule for the calls: active = hit-call score of the fitted dose curve at least 0.9, where 1 is the maximum; inactive = score below 0.9.

The assay is described as follows: CCTE_Shafer_MEA_acute_synchrony_index: CCTE's Neural Acute Assay for Synchrony, Shafer Lab (AID 2284027).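 Note: fitted for loss of signal so actives lower synchrony relative to DMSO.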 As to the method: CCTE_Shafer_MEA_acute assay is conducted using Axion Biosystems 48 well microelectrode array (MEA) plates and Maestro recording system. Each well of the MEA plate contains a grid of 16 microelectrodes embedded in the culture surface. Electrically active cells, such as neurons, can be cultured over the electrodes, and electrical activity in these cells can be recorded extracellularly. The spontaneous firing of neurons is captured from each electrode on a microsecond timescale providing both temporally and spatially precise data. […] The CCTE_Shafer_MEA_acute assay uses primary cultures of rat cortical neurons. As these cultures mature over time, neural networks develop functional activity and form cohesive networks in which electrical activity can be highly coordinated. Baseline 40-minute recordings are made on days post-plating 13 or 15, followed by a secondary 40-minute recording after chemical exposure.CCTE_Shafer_MEA_acute_synchrony_index is a component of the CCTE_Shafer_MEA_acute assay. It measures the synchrony of the neural network as a unitless measure between 0 (low synchrony) to 1 (high synchrony) during a recording in a microelectrode array (MEA) using Axion Biosystems Maestro 768 channel amplifier with the AxIS adaptive spike detector. The recordings before and after chemical treatment are used to calculate a percent change in the synchrony index in each well.Data from the assay component CCTE_Shafer_MEA_acute_synchrony_index was analyzed into 1 assay endpoint. This assay endpoint, CCTE_Shafer_MEA_acute_synchrony_index, was analyzed in the negative analysis fitting direction relative to DMSO as the negative control and baseline of activity. Using a type of functional reporter, gain or loss-of-signal activity can be used to understand electrical activity.
Spontaneous activity in the cortical cultures was recorded using an Axion Biosystems Maestro 768 channel amplifier and Axion Integrated Studios (AxIS) v1.8 (or later) software. The amplifier recorded from all channels simultaneously (gain = 1200 x; sampling rate = 12.5 kHz/channel): raw signals were filtered with a Butterworth band-pass filter (300-5000 Hz), which filters out slower local field potentials leaving only fast potentials, i.e., "spikes", arising from extracellular currents associated with action potentials (Pine 2006; Wheeler and Nam 2011). On-line spike detection of filtered signals was conducted with the AxIS adaptive spike detector, using a threshold of 8x the root mean squared (rms) noise on each channel. Any electrodes with rms noise levels greater than 5 uV were grounded (e.g., no data were recorded). Once grounded, an electrode was grounded for the duration of the experiment. All recordings were conducted at 37 C. Wells were deemed usable if on the day of the exposure >/= 10 electrodes were active (defined as >/= 5 spikes/min). On DIV 13 or 15, a minimum of three wells from one cortical culture preparation were treated with each compound (0.03-40 uM). Prior to recording baseline activity, each mwMEA plate was placed in the Maestro at 37 C and allowed to sit for 20 min while firing rates stabilized. Baseline activity (40 min) was recorded before the addition of each compound. An additional 40 min of spontaneous activity was recorded in the presence of each compound. Changes in network parameters relative to baseline were assessed following compound treatment.
With `CN(C)Cc1cc(C(C)(C)C)c(O)c(C(C)(C)C)c1`, the AC50 was 22.8 µM (active). As to `CC1(C)S[C@@H]2[C@H](NC(=O)[C@H](N)c3ccc(O)cc3)C(=O)N2[C@H]1C(=O)O`, the call was inactive. With `CN(C)CCC(c1ccc(Cl)cc1)c1ccccn1` (stereo unspecified), the AC50 was 27.7 µM (active). On the same count and under the same terms, the same measure for `CNCCC(Oc1ccc(C(F)(F)F)cc1)c1ccccc1` (stereo unspecified): 6.04 µM (active). `CC1(C)S[C@@H]2[C@H](NC(=O)[C@H](N)c3ccccc3)C(=O)N2[C@H]1C(=O)O`: the AC50 was 0.0846 µM (active). As to `C1CN(CCOCCN2CCOCC2)CCO1`, the compound was called inactive. Consider `NC(N)=Nc1nc(CSCCC(N)=NS(N)(=O)=O)cs1`, for which the outcome was inactive. As to `O=[N+]([O-])c1cc(S(=O)(=O)Nc2ccccc2)ccc1Nc1ccccc1`, the AC50 is 23.8 µM (active). The same measure, in the same setting: the same measure for `CN(C)C(=O)C(CCN1CCC(O)(c2ccc(Cl)cc2)CC1)(c1ccccc1)c1ccccc1`: 2.29 µM (active).

For `COc1cc(CNC(=O)CCCC/C=C/C(C)C)ccc1O`, the AC50 is 5.59 µM (active). For `CC[N+](CC)(CC(=O)Nc1c(C)cccc1C)Cc1ccccc1` (tested in a mixture with another compound), the call was inactive.

For the compound `CCC[Si](OC(C)=O)(OC(C)=O)OC(C)=O`, the compound was classed as inactive. On the same count and under the same terms, in the case of `CC(C)C1OCCN1CCOC(=O)NCCCCCCNC(=O)OCCN1CCOC1C(C)C` (stereo unspecified) it was “inactive”.

On to `Cc1c(C(N)=O)cc([N+](=O)[O-])cc1[N+](=O)[O-]`, for which the compound was classed as inactive.

In the case of `COc1ccccc1Oc1c(NS(=O)(=O)c2ccc(C(C)(C)C)cc2)nc(-c2ncccn2)nc1OCCO`, the call was inactive. The same measure, in the same setting: the same measure for `COc1ccc(C(=O)c2ccccc2O)c(O)c1`: “inactive”.

For orientation: AC50 means the concentration giving half of the maximal activity seen.
